High-throughput results from PubChem.
WRN inhibitor: inhibitors of human WRN helicase | Potency, µM (highest dose often 114 µM), usual class: inhibitors | Q14191 | WRN helicase unwinding, fluorescent forked duplex, kinetic | AID 651768 | 360,000 compounds, 0.46% hits; further: nearly all actives have a fitted effect of over 55% in size
Target sequence (Q14191 whole entry, looked up): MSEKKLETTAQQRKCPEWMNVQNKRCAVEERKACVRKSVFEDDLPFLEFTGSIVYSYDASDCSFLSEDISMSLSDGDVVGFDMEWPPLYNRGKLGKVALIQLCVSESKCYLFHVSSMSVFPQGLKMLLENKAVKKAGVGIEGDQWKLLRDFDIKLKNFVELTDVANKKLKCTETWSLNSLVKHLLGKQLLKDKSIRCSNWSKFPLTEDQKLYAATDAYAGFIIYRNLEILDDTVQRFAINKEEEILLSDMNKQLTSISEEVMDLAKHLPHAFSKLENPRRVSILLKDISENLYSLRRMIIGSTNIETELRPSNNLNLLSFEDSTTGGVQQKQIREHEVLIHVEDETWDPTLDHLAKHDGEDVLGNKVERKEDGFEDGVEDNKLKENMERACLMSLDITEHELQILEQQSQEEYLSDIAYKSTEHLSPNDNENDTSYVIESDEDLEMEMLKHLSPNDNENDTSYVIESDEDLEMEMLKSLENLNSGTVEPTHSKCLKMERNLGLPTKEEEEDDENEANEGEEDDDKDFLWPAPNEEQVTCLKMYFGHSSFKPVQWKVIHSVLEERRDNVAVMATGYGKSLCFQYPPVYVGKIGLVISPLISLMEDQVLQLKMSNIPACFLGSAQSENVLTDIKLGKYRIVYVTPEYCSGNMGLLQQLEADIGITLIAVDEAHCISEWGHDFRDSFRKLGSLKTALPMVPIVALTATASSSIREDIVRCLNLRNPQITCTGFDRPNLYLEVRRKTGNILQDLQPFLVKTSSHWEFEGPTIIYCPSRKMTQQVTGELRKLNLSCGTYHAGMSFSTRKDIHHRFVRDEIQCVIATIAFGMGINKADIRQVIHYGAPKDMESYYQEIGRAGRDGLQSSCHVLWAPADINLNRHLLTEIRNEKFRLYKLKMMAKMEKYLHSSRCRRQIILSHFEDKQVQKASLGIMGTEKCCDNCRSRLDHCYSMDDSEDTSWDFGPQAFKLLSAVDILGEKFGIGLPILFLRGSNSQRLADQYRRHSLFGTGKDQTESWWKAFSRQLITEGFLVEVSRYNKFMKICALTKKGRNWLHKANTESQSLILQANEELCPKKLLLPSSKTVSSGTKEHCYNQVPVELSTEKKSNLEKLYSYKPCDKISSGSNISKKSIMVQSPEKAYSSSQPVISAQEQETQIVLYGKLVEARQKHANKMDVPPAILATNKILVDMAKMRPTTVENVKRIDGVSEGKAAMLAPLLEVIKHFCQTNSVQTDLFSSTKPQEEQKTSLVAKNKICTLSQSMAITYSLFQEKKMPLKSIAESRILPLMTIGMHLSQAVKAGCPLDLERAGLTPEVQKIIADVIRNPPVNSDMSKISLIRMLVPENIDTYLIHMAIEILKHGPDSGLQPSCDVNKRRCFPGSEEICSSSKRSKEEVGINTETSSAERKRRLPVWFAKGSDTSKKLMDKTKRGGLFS
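Primary qHTS, 1536-well format. 20 nM WRN + compound, 15 min RT; start with 100 nM forked fluorophore/quencher duplex, 2 mM ATP (final); kinetic read ex 525/em 598 nm.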
FEN1 inh: inhibitors of human flap endonuclease 1; P39748; Recombinant FEN1 flap cleavage, fluorescence, 15 min; Potency, µM (titrated, usually from 114 µM), actives largely listed as inhibitors; 390,000 compounds, 0.35% hits; further: nearly all actives have a fitted effect of over 65% in size
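Potency values derive from four-parameter Hill fits of normalized qHTS data. The reaction used 10 nM FEN1 preincubated 15 min at room temperature with compound, then 50 nM DNA substrate, read at 0 and 15 min.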
RECQ1 inh-1: inhibitors of human RECQ1 DNA helicase; RECQ1 DNA unwinding, red fluorescence kinetic read; P46063; 240,000 compounds, 0.54% hits; Potency, µM (series often up to 57.3 µM), hits mostly inhibitors; further: nearly all actives have a fitted effect of over 30% in size
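50 nM RECQ1T1 preincubated 15 min with compound in Tris pH 8.0 buffer with MgCl2, DTT, Tween-20 and 2.5 ug/ml poly(dI-dC); started with 200 nM TAMRA/BHQ-2 forked duplex and 2 mM ATP. Unwinding read as fluorescence (525/598 nm), two reads 2 h apart.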
BLM helicase inh: Bloom syndrome helicase (human) inhibition; P54132; recombinant BLM DNA unwinding, fluorescence dequenching; Potency, µM (highest dose often 56.1 µM), hits mostly inhibitors; 350,000 compounds, 0.2% hits; AID 2528; further: nearly all actives have a fitted effect of over 35% in size
APE1 inh-1: APE1 (human) endonuclease inhibition. P27695. Potency, µM (titrated, usually from 65.8 µM), usual class: inhibitors. recombinant APE1, TAMRA/BHQ-2 abasic DNA cleavage fluorescence. 350,000 compounds, 0.35% hits; further: nearly all actives have a fitted effect of over 55% in size
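APE1 at 0.75 nM final was preincubated with compound 15 min at room temperature, then 50 nM double-stranded THF abasic-site substrate (5'-TAMRA/3'-BHQ-2) was added. Fluorescence (ex 525/em 598 nm) was read kinetically; third-minus-first read gave activity.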
DNA dye displace: DNA dye displacement counter-screen activity. shares compounds with APE1 inh-1. DNA fluorescent dye displacement counterscreen, fluorescence. Potency, µM (doses to about 28.5 µM), hits mostly inhibitors. 480 compounds, 7% hits. AID 2564;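 further: loss of thiazole orange fluorescence as the dye is displaced from duplex DNA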
Endo IV inh: Endo IV (E. coli) inhibition counter-screen | Potency, µM (titrated, usually from 27.1 µM), actives largely listed as inhibitors | shares compounds with APE1 inh-1 | AID 2565 | 560 compounds, 4% hits | E. coli Endo IV, fluorogenic AP-site DNA cleavage
APE1 inh-2: confirmation of inhibitors of human APE1 endonuclease. Potency, µM (titrated, usually from 57.1 µM), actives largely listed as inhibitors. 750 compounds, 44% hits. shares compounds with APE1 inh-1. purified APE1, fluorogenic abasic-site DNA cleavage; further: nearly all actives have a fitted effect of over 30% in size
APE1 FP: compounds that displace a DNA probe from human APE1. Potency, µM (titrated, usually from 28.5 µM), usual class: inhibitors. 480 compounds, 7% hits. APE1 binding to TAMRA-labelled double-stranded DNA, fluorescence polarization displacement. AID 2573. shares compounds with APE1 inh-1
RECQ1 conf: confirmation of human RECQ1 helicase inhibitors; shares compounds with RECQ1 inh-1; RECQ1 helicase DNA unwinding, fluorescence; Potency, µM (top dose mostly 229 µM), actives largely listed as inhibitors; 610 compounds, 28% hits; AID 2708; further: nearly all actives have a fitted effect of over 45% in size
RECQ1 ADP FP: ADP displacement flagged in RECQ1 inhibitor counter-screen | shares compounds with RECQ1 inh-1 | 530 compounds, 27% hits | ADP fluorescence polarization displacement counterscreen | Potency, µM (doses to about 228 µM), most hits filed as inhibitors | AID 2711; further: nearly all actives have a fitted effect of over 45% in size
RECQ1 inh-2: confirmation of human RECQ1 helicase inhibitors; shares compounds with RECQ1 inh-1; recombinant RECQ1 DNA unwinding, red fluorescence; Potency, µM (titrated, usually from 119 µM), hits mostly inhibitors; 1,100 compounds, 15% hits; further: nearly all actives have a fitted effect of over 50% in size
Each line names hits and unclear results; the compound was inactive in the other large screens (follow-up assays come after a bar, where shown). This is a sample that favours compounds with a hit; in the whole collection about 0.87% have one here. The call rests on the fitted dose curve; in most records, active means well fitted curve in the direction sought with a large enough effect; inconclusive means small, poorly fitted or top-dose-only effect, or another doubt; inactive means no such curve, though single readings can be large; an effect the other way counts as inactive or inconclusive.

COc1cc(O)c2c(c1)oc(=O)c1c3cc(O)c(O)cc3oc21	RECQ1 inh-1 2.5µM, BLM helicase inh 13µM, APE1 inh-1 1.8µM (no result: WRN inhibitor, FEN1 inh) | DNA dye displace 8.9µM | Endo IV inh inactive | APE1 inh-2 4.5µM | APE1 FP inactive | RECQ1 conf 14µM | RECQ1 ADP FP 45µM | RECQ1 inh-2 2.2µM
CCOC(=O)C1=C(C)N=c2s/c(=C/c3ccc(OCC(=O)O)cc3)c(=O)n2C1c1ccc(OC)cc1OC (centres undefined)	FEN1 inh inconclusive, BLM helicase inh inconclusive, APE1 inh-1 inconclusive (no result: RECQ1 inh-1)
CCN(CC)CCCC(C)Nc1c2ccc(Cl)cc2nc2ccc(OC)cc12 (centres undefined)	FEN1 inh 11µM, RECQ1 inh-1 inconclusive, APE1 inh-1 28µM (no result: WRN inhibitor) | Endo IV inh 7.9µM | APE1 inh-2 16µM | RECQ1 conf 32µM | RECQ1 ADP FP 6.3µM
COc1ccccc1CNC(=O)CCC1N=C2c3ccccc3N=C(SCC(N)=O)N2C1=O (centres undefined)	none (no result: WRN inhibitor, RECQ1 inh-1, APE1 inh-1)
COc1cccc2c1NC(C(=O)O)C1CC=CC21 (centres undefined)	WRN inhibitor 13µM, FEN1 inh 25µM, RECQ1 inh-1 8.9µM, BLM helicase inh 16µM, APE1 inh-1 11µM | DNA dye displace inconclusive | Endo IV inh inactive | APE1 inh-2 16µM | APE1 FP inactive | RECQ1 inh-2 inconclusive
Cc1cccc(-c2csc(N3CCC(C(N)=O)CC3)n2)c1	none (no result: WRN inhibitor, FEN1 inh, RECQ1 inh-1, BLM helicase inh)
CC1(OC(=O)c2cccs2)C(=O)C=C2C=C3CCCN3C=C2C1=O (centres undefined)	WRN inhibitor inconclusive, FEN1 inh inconclusive, RECQ1 inh-1 25µM, BLM helicase inh 22µM, APE1 inh-1 8.9µM | DNA dye displace inactive | Endo IV inh inactive | APE1 inh-2 inconclusive | APE1 FP inactive | RECQ1 conf 35µM | RECQ1 ADP FP 35µM | RECQ1 inh-2 inconclusive
CC[C@H](C)[C@H](N)C(=O)N[C@H](C(=O)N[C@@H](CO)C(=O)N[C@@H](C)C(=O)N[C@H](C(=O)N[C@H](C(=O)NCC(=O)N[C@H](C(=O)N[C@@H](CC(C)C)C(=O)O)[C@@H](C)CC)C(C)C)C(C)C)[C@@H](C)CC	none (no result: WRN inhibitor, FEN1 inh)
NC(=O)c1ccc(-n2nnnc2SCC(=O)c2ccc(O)c(O)c2)cc1	WRN inhibitor 35µM, RECQ1 inh-1 8.9µM, APE1 inh-1 4µM | DNA dye displace inactive | Endo IV inh inactive | APE1 inh-2 11µM | APE1 FP inactive | RECQ1 inh-2 inconclusive
CCOc1ccc(C2C(C(=O)Nc3ccccc3)=C(C)N=c3s/c(=C/c4cccc(OCC(=O)O)c4)c(=O)n32)cc1 (centres undefined)	WRN inhibitor inconclusive, BLM helicase inh inconclusive
CC(=O)Nc1c(S(=O)(=O)c2ccccc2)c2nc3ccccc3nc2n1Cc1ccccc1	none
COc1c(O)cc2c(=O)oc3c(OC)c(O)cc4c(=O)oc1c2c34	RECQ1 inh-1 3.2µM, BLM helicase inh 14µM, APE1 inh-1 1.3µM (no result: WRN inhibitor, FEN1 inh) | DNA dye displace 6.3µM | Endo IV inh inactive | APE1 inh-2 0.45µM | APE1 FP inactive | RECQ1 inh-2 0.79µM
Cc1ccc(S(=O)(=O)Nc2csc(C)c2C(=O)O)cc1	RECQ1 inh-1 inconclusive, APE1 inh-1 11µM | DNA dye displace inactive | Endo IV inh inactive | APE1 inh-2 inconclusive | APE1 FP inconclusive | RECQ1 inh-2 inconclusive
